{"source": "PubChem BioAssay (NCI)", "note": "About 83,000 compounds went through this panel and 20% of them were active in at least one assay; those are over-represented in the sample as a whole.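 Values shown are percent growth following 48 h exposure of cells in 96-well plates to a single concentration of compound; below 10 was considered active.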 Active and inactive are the calls of the source.", "data": [{"test_system": "SNB-19 CNS", "assay": "NCI-60 one-dose screen, 48 h (100 = growth as untreated, 0 = no growth, -100 = all killed)", "settings": "10 µM unless noted", "values": [{"smiles": "CNC(=O)c1cc(Oc2ccc(NC(=O)Nc3ccc(Cl)c(C(F)(F)F)c3)c(F)c2)ccn1", "growth": "3.52% (active)"}, {"smiles": "COCCOc1cnc2ccn([C@H](C)c3nnc4c(F)cc(-c5cnn(C)c5)cn34)c(=O)c2c1", "growth": "73.9% (inactive)"}, {"smiles": "N#Cc1c(-c2ccc(Cl)cc2)csc1NC(=O)Nc1cccc(C(F)(F)F)c1", "growth": "12.1% (inactive)"}, {"smiles": "CC(=O)C1CC(C)CCC1C(C)C", "note": "(centres undefined)", "growth": "91.1% (inactive)"}, {"smiles": "O=C(COc1cccc(/C=C2\\Cc3ccc(Cl)cc3C2=O)c1)Nc1nccs1", "growth": "85.9% (inactive)"}, {"smiles": "O=C(Cn1ccnc1)Nc1ccc(-c2nc3ccccc3s2)cc1", "growth": "76.5% (inactive)"}, {"smiles": "CN1CCC(CNc2ccc3ncc(-c4cccc(OC(F)(F)F)c4)n3n2)CC1", "growth": "-48.6% (active)"}]}, {"test_system": "U251 CNS", "assay": "NCI-60 one-dose screen, 48 h (100 = growth as untreated, 0 = no growth, -100 = all killed)", "settings": "10 µM unless noted", "values": [{"smiles": "C=CC(=O)N1CCC(Oc2cc3c(Nc4ccc(Cl)c(Cl)c4F)ncnc3cc2OC)CC1", "growth": "32.8% (inactive)"}, {"smiles": "FC(F)(F)c1ccc(CNc2ccc(Cc3c[nH]c4ncc(Cl)cc34)cn2)cn1", "growth": "18.2% (inactive)"}, {"smiles": "O=S1(=O)OC(c2cc(Cl)c(O)c(Br)c2)(c2cc(Cl)c(O)c(Br)c2)c2ccccc21", "growth": "101% (inactive)"}, {"smiles": "CC(C)(C)OC(=O)N1CCC(O)[C@@H](O[Si](c2ccccc2)(c2ccccc2)C(C)(C)C)[C@H]1/C=C/c1ccccc1", "note": "(some centres undefined)", "growth": "44.4% (inactive)"}, {"smiles": "Cc1cn(-c2cc(NC(=O)c3ccc(C)c(Nc4nccc(-c5cccnc5)n4)c3)cc(C(F)(F)F)c2)cn1", "growth": "37.5% (inactive)"}, {"smiles": "Cc1cnc(Nc2ccc(OCCN3CCCC3)cc2)nc1Nc1cccc(S(=O)(=O)NC(C)(C)C)c1", "growth": "15.9% (inactive)"}, {"smiles": "Cc1cccc(C)c1N1C(c2ccccc2)=NNC12C=CC(=O)c1c(O)cccc12", "note": "(centres undefined)", "growth": "40.9% (inactive)"}, {"smiles": "C=CC(=O)Nc1cccc(Nc2nc(Nc3ccc(N4CCN(C(C)=O)CC4)cc3OC)ncc2C(F)(F)F)c1", "growth": "30.1% (inactive)"}, {"smiles": "COc1ccc(/C(C)=C(\\c2ccc(Cl)cc2)c2ccc(OCCN3CCCCCC3)cc2)cc1", "growth": "42.3% (inactive)"}, {"smiles": "Cc1cc(C(=O)Nc2cc(Oc3ccc4nc(NC(=O)C5CC5)cn4n3)ccc2C)n(C)n1", "growth": "13.3% (inactive)"}, {"smiles": "CO[C@H](C(=O)N[C@@H](CCCCNC(=O)OCc1ccccc1)C(=O)OC(C)(C)C)[C@@H]1Cc2cc3cc(OC4CC(OC5CC(O)C(O)C(C)O5)C(O)C(C)O4)c(C)c(O)c3c(O)c2C(=O)[C@H]1OC1CC(OC2CC(OC3CC(C)(O)C(O)C(C)O3)C(O)C(C)O2)C(O)C(C)O1", "note": "(some centres undefined)", "growth": "-82.3% (active)"}, {"smiles": "CCN(CCCOc1ccc2c(Nc3cc(CC(=O)Nc4cccc(F)c4)[nH]n3)ncnc2c1)CCOP(=O)(O)O", "growth": "71.8% (inactive)"}, {"smiles": "CC/C=C\\C[C@H]1C/C=C2/C(=O)C=C[C@@H]2C/C=C\\CCCC(=O)O1", "growth": "-80.9% (active)"}, {"smiles": "Cc1cn(-c2cc(NC(=O)c3ccc(C)c(Nc4nccc(-c5cnccn5)n4)c3)cc(C(F)(F)F)c2)cn1", "growth": "39.8% (inactive)"}, {"smiles": "COc1cc2ncnc3c2cc1OCCCCCN(C)Cc1ccc(Br)cc1N3", "growth": "68.6% (inactive)"}, {"smiles": "C[C@@]1(C(=O)Nc2ccc(F)nc2)CCCN1c1nc(Nc2cc(C3CC3)[nH]n2)c2cccn2n1", "growth": "32.3% (inactive)"}, {"smiles": "C[C@]12O[C@H](C[C@]1(O)CO)n1c3ccccc3c3c4c(c5c6ccccc6n2c5c31)CNC4=O", "growth": "-75.1% (active)"}, {"smiles": "CCN1CCN(CCCN(C[C@H]2Cc3ccccc3CN2)[C@H]2CCCc3cccnc32)CC1", "growth": "79.2% (inactive)"}, {"smiles": "COCc1c(-c2ccc(NC(=O)Nc3cc(C(F)(F)F)ccc3F)c(F)c2)c2c(N)ncnn2c1CN1CCOCC1", "growth": "-35.5% (active)"}, {"smiles": "COc1cc2cc(NCc3ccc(F)cc3)nc(C)c2cc1OC", "growth": "29.7% (inactive)"}, {"smiles": "CC(=O)C1=C(C)NC(SCc2nnc(-c3ccc(C)cc3)o2)=NC1c1ccc(F)cc1", "note": "(centres undefined)", "growth": "95.2% (inactive)"}, {"smiles": "N#CC[C@H](C1CCCC1)n1cc(-c2ncnc3[nH]ccc23)cn1", "growth": "63.9% (inactive)"}, {"smiles": "Cc1ccc(-[n+]2c3cc(N)c(C)cc3nc3cc(C)c(Nc4ccccc4)cc32)cc1", "growth": "-75.1% (active)"}, {"smiles": "COc1cc2cc(NCc3ccc(Cl)cc3)nc(C)c2cc1OC", "growth": "30.9% (inactive)"}, {"smiles": "CC(=O)c1cnc2ccc(-c3cc(Cl)c(O)c(Cl)c3)nc2c1NC1CCC(CN(C)C)CC1", "note": "(centres undefined)", "growth": "-26.6% [2.5 µM] (active)"}, {"smiles": "CCN(CC)c1cc2oc3cc(N)cc(=N)c-3nc2cc1C", "growth": "19.4% (inactive)"}, {"smiles": "CO[C@H]1C[C@@H]2CC[C@@H](C)[C@@](O)(O2)C(=O)C(=O)N2CCCC[C@H]2C(=O)O[C@H]([C@H](C)C[C@@H]2CC[C@@H](O)[C@H](OC)C2)CC(=O)[C@H](C)/C=C(\\C)[C@@H](O)[C@@H](OC)C(=O)[C@H](C)C[C@H](C)\\C=C/C=C/C=C/1C", "growth": "23.4% (inactive)"}]}]}
